Potency and affinity values are given separately. Results filed as inconclusive are left out. Entries that show only a call come without a potency. The source made the active and inactive calls.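 How the source made its calls: active means signal loss from cell killing with fitted potency at or below twice the top valid dose; inconclusive means flat drop of 30 to 70%, or unreliable curve fit; inactive means opposite direction, flat within 30%, or weaker potency.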
Test: viability loss in A549 lung cancer cells – cell-based, cherry-picks, 26 µM top dose, cytotoxicity control, dose response (AID 1053119)

Row | SMILES | outcome
1 | C[C@H](O)C#Cc1ccc2c(c1)O[C@H](CN(C)C)[C@H](C)CN([C@@H](C)CO)S2(=O)=O | inactive
2 | C=CCC[C@H](Cc1ccc(F)cc1)C(=O)OC[C@H](Cc1c[nH]c2ccccc12)NC(=O)[C@@H](CC=C)CC(=O)N[C@@H](CO)Cc1ccccc1 | inactive
3 | CO[C@H]1CN(C)C(=O)c2cc(NC(=O)Nc3ccc(Cl)c(Cl)c3)ccc2OC[C@H](C)NC[C@H]1C | inactive
4 | C[C@H](CO)N1C[C@H](C)[C@@H](CN(C)Cc2ccccc2)Oc2ncc(-c3ccccc3)cc2C1=O | inactive
5 | C[C@@H]1CN([C@H](C)CO)C(=O)c2cccc(NC(=O)Nc3ccc(C(F)(F)F)cc3)c2O[C@H]1CN(C)C(=O)Nc1cccc2ccccc12 | inactive
6 | Cc1ccc(S(=O)(=O)N2CC3(C)CN(S(=O)(=O)c4ccc(C)cc4)CC(C)(C2)C3=O)cc1 | inactive
7 | Cc1oc2ccc(O)cc2c1C(=O)c1ccc(Br)cc1 | inactive
8 | C[C@@H]1CN([C@H](C)CO)C(=O)c2cc(-c3ccccc3)cnc2O[C@H]1CN(C)Cc1ccccc1 | inactive
9 | N#Cc1ccc(-c2ccc3c(c2)[C@@H]2[C@@H](CCN2S(=O)(=O)c2cccc(F)c2)[C@@H](CO)N3)cc1 | inactive
10 | COc1ccccc1N(CC(=O)N(CC(C)C)CC(C)C)S(=O)(=O)c1cccs1 | inactive
11 | CN(C)C(=O)c1ccc(-c2ccc3c(c2)[C@@H]2[C@@H](CCN2C(=O)c2ccc(F)cc2)[C@@H](CO)N3C)cc1 | inactive
12 | CN(C)C(=O)c1ccc(-c2ccc3c(c2)[C@@H]2[C@@H](CCN2C(=O)c2ccc(F)cc2)[C@H](CO)N3C)cc1 | inactive

— PubChem BioAssay AID1053119 (Broad Institute, 2014)
